Test results published in PubChem BioAssay AID1645858 (Buhrlage Lab, Dana-Farber Cancer Institute and Novartis …, 2021).
About 330 (0.7%) of roughly 47,000 compounds were called active. The entries come from a sample that favours actives as a whole. Unmarked numbers belong to inactive results. Cut-off read from the data, not from the text of the source: active = inhibition above about 30%; inactive = the rest.

Target: OTU domain-containing protein 3 (Homo sapiens) (UniProt Q5T2D3)
Assay: blocks human OTUD3 ubiquitin-rhodamine cleavage (AID 1645858)
Settings: purified OTUD3, Ub-rhodamine fluorescence, 2 h; at 25 µM; hits give high values

Sequence of OTU domain-containing protein 3 (Homo sapiens) (Q5T2D3 whole entry, looked up, the tested form may be a part): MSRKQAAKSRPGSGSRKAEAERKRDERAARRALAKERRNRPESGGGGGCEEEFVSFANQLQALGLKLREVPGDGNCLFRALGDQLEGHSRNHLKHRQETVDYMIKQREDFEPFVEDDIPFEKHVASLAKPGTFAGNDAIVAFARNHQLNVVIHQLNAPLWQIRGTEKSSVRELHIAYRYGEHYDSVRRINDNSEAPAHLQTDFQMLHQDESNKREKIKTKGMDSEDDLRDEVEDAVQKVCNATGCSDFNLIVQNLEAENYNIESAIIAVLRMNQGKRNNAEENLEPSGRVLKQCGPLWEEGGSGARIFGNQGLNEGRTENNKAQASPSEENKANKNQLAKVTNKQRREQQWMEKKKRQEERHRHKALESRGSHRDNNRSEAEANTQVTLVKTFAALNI

| Compound | inhibition |
| --- | --- |
| Cc1nn(-c2ccccc2)c(C)c1S(=O)(=O)N1CCN(c2ccccn2)CC1 | -4.16% |
| Clc1cc2nc(N3CCN(c4ccccn4)CC3)c3nncn3c2cc1Cl | 44.6% (active) |
| COc1cccc(NC(=O)C(Sc2cccc(NC(=O)c3ccccc3F)c2)c2ccccc2)c1 (stereo not given) | 15.7% |
| O=C(COC(=O)C1CCN(S(=O)(=O)c2c(Cl)cccc2Cl)CC1)Nc1ccc2c(c1)CCC2 | 0.0518% |
| O=S(=O)(c1cccc2cccnc12)N1CCN(C2CCCCC2)CC1 | -6.63% |
| N[C@@H]1C[C@@H](Oc2cccnc2)[C@H](O)[C@H]1N1CCN(c2ccccc2)CC1 | -8.12% |
| Cc1cc(C(=O)N2CCCCC2c2[nH]ncc2C)c2c(C)noc2n1 (stereo not given) | 11.6% |
| Cc1cccc(Nc2nccnc2C2CCCN2C(=O)c2ccnnc2)n1 (stereo not given) | 10.1% |
| COc1ccc(NC(=O)c2cn(C)nc2S(=O)(=O)N2CCCCCC2)cc1 | 11% |
| Cc1nn(-c2ccccn2)c2ncc(C(=O)c3cc(F)ccc3O)cc12 | -3.93% |
| Cc1cccc(-c2c3c(=O)n(C)c(=O)n(C)c3cn2Cc2ccc(F)cc2)c1 | -12.7% |
| Cc1nn(-c2ccc(F)cc2F)c2c1C(C(=O)c1cc3ccccc3o1)CC(=O)N2 (stereo not given) | -3.81% |
| CCS(=O)(=O)N1C[C@H]2CN(Cc3ccccc3Cl)C[C@H]2C1 | -1.12% |
| CCOc1ccc(S(=O)(=O)N2CCCC2c2ccco2)cc1 (stereo not given) | -0.738% |
| O=C(Cn1cccc1-c1nnc(C2CC2)o1)NC1CCCCC1 | -15.9% |
| O=C1CC(C(=O)N2CCC(c3ccc(Nc4ncccn4)cn3)CC2)c2ccccc2N1 (stereo not given) | -7.6% |
| O=C(Nc1ccc(Cl)c(Cl)c1)C1C2C=CC3(O2)C1C(=O)N(CCCN1CCN(Cc2ccccc2)CC1)C3C(=O)NC1CCCCC1 (stereo not given) | -13.9% |
| N#Cc1cccc(CN2CC[C@@H]3[C@@H](CO[C@@H]3CNc3ncccn3)C2)c1 | 0.273% |
| Cc1ccccc1CNC(=O)c1cn(C)nc1S(=O)(=O)N1CCC(C)CC1 | 1.12% |
| COc1ccccc1Cn1cnc2c([nH]c3cc(OC)c(OC)cc32)c1=O | 0.0298% |
| O=C(COc1cccc2ccc(N3CCC(Cc4ccccc4)CC3)nc12)NCc1ccc(F)cc1 | 36.2% (active) |
| COc1ccc(/C=C/C(=O)Nc2ccc3c(c2)OCCO3)cc1Br | -13.2% |
| C=C1CCC2[C@](C)(CCC[C@]2(C)C(=O)OC)[C@H]1CCc1ccoc1C[N+](C)(C)Cc1ccccc1 (stereo not given in full) | 22.7% |
| COc1ccccc1N(CC(=O)N1c2ccccc2CC1C)S(=O)(=O)c1ccc(F)cc1 (stereo not given) | 14% |
| Cc1nc(-c2ncc[nH]2)cc(C2CCCCN2S(=O)(=O)N(C)C)n1 (stereo not given) | -4.61% |
| CCn1c(CNC(=O)c2ccco2)nnc1SCC(=O)Nc1ccc(C)cc1 | 0.297% |
| CC1(C)Cc2c(c(-c3ccco3)nc3sc4c(SCCCc5ccccc5)ncnc4c23)CO1 | 33.5% (active) |
| CNc1nc(N2CCCCCC2)nc(-n2cnc(SC)n2)n1 | -0.432% |

| Compound | inhibition |
| --- | --- |
| CCc1ccc(S(=O)(=O)Nc2cc(C(=O)Nc3ccccc3)ccc2OC)cc1 | -4% |
| COc1ccc(N2CC(C(=O)OCC(=O)Nc3ccc(F)cc3)CC2=O)cc1 (stereo not given) | -3.39% |
| C[C@@H]1CC[C@H]2C(CN3CCN(C)CC3)C(=O)O[C@]23[C@H]1CC[C@@]1(C)O[C@@H]31 (stereo not given in full) | 4.7% |
| O=C(NC(C(=O)N1CCCc2ccccc21)c1ccccc1)c1cnccn1 (stereo not given) | 14.1% |
| CCN1CCC(n2c(C(F)(F)F)nc3c(OC)cccc32)CC1 | 5.17% |
| CCCc1cc(=O)[nH]c2nnc(SCC(=O)N(CC)CC)n12 | -0.85% |
| CSc1nccc(-c2ccc(F)cc2)c1C#N | 11% |
| Cc1occc1C(=O)Nc1cc(-c2ccc(F)cc2)nn1C | -0.358% |
| O=C(N[C@@H]1C[C@@H](Oc2cccnc2)[C@H](O)[C@H]1N1CCCCC1)c1ccccn1 | -9.39% |
| Cc1ccccc1C(=O)N1CCC2(CC1)c1ncc(-c3cccnc3)n1CCN2C | -6.54% |
| CC(C)c1cc(C2CCCN2C(=O)Cc2ccc(F)cc2)no1 (stereo not given) | 2.85% |
| CCN(C(=O)c1cncc(Br)c1)c1nc2ccccc2s1 | -0.0268% |
| CCC(=O)N(C)CCc1noc(-c2[nH]c3ccc(C)cc3c2C)n1 | -11.5% |
| CC1CN(S(=O)(=O)c2cccc(Cl)c2)Cc2ccccc2N1C (stereo not given) | -2.48% |
| CN1CCN(c2nc3c(s2)CN(C(=O)c2ccnn2C)CC3)CC1 | -25.7% |
| Cc1nc2n(n1)CCN(C(=O)c1cc(-c3cccs3)[nH]n1)C2 | 0.034% |
| Cc1ccc(S(=O)(=O)NCCc2nnc3ccc(SCC(=O)NCc4ccc5c(c4)OCO5)nn23)cc1 | 11.1% |
| Cc1ccc(NC(=O)C2CCN(S(=O)(=O)c3cnc[nH]3)CC2)cc1Cl | -2.32% |
| CCC(Oc1ccccc1)C(=O)NCc1ccc2c(c1)OCO2 (stereo not given) | 9.11% |
| CC(=O)N1CCSc2ccc(S(=O)(=O)N(C)C(C)CCc3ccco3)cc21 (stereo not given) | -8.61% |
| CC(C)=CCC(O)C1=CC(=O)c2c(O)ccc(O)c2C1=O (stereo not given) | 94.7% (active) |
| Cc1nnc(OCC(=O)Nc2ccc(OC(F)(F)F)cc2)c2ccccc12 | 35.8% (active) |
| O=C(CSc1nnc(-c2ccncc2)n1Cc1ccccc1)Nc1cccc(Cl)c1 | -10.3% |
| Cc1ccc(NC(=O)N2CCC(CC(=O)N3CCCCC3)CC2)cc1 | -0.189% |
| COc1cccc(NC(=O)C2Cc3ccccc3N2C(=O)c2ccccc2)c1 (stereo not given) | 12% |
| CC(C)N1C(=O)Cc2ccccc2C1C(=O)NCc1ccccc1F (stereo not given) | 2.54% |
| O=C(Cc1cc(=O)oc2cc(O)ccc12)N1CC[C@@]2(O)CCCC[C@H]2C1 | 1.08% |
